Most compounds without a hit are left out; they make up all but 9.3% or so of the library.
FMDV antiviral – blocks foot and mouth disease virus; FMDV antiviral cell-based qHTS; Potency, µM (series often up to 57.9 µM), most hits filed as inhibitors; 1.2% of 410,000 active; AID 1159524; calls by dose curve; tested in HEK293T cells; note: read-out not given here; nearly all actives have a fitted effect of over 45% in size
VACV Venus inh – inhibitors of vaccinia virus (Venus reporter) | Vaccinia virus Venus reporter expression, fluorescence | Potency, µM (titrated, usually from 36.5 µM), hits mostly inhibitors | 0.46% of 330,000 active; calls by dose curve; tested in A549 cells; note: nearly all actives have a fitted effect of over 30% in size
HCV inhibitor – blocks hepatitis C virus | Huh7.5.1 HCVcc-Cre infection, luciferase reporter, 44 h | Potency, µM (titrated, usually from 41.8 µM), most hits filed as inhibitors | 3.4% of 340,000 active
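Whole-lifecycle infectious HCVcc-Cre system; cells 1,000/well, compound then virus (~0.5 moi) added 4 h after plating, 44 h culture. Luciferase read 15 sec following 15 min substrate incubation, room temp.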
HCMV antiviral – inhibitors of human cytomegalovirus | activity change, negative = inhibition, % at 57.5 µM | HFF cells, HCMV-luciferase reporter, 72 h; hits give low values | 4.5% of 410,000 active; in the data active = activity change below about -60%; inconclusive = no clear call, values can overlap the other calls; inactive = above about -39%
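Two-dose cell screen: HFF monolayers treated with compounds and infected with luciferase-expressing HCMV at 1 PFU/cell, 72 h at 37C, then lysed for luciferase measurement.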
Vaccinia mCherry – inhibitors of vaccinia virus infection (mCherry reporter signal); Vaccinia virus mCherry reporter infection, fluorescence; Potency, µM (series often up to 36.5 µM), hits mostly inhibitors; 0.63% of 310,000 active; AID 720579; calls by dose curve; tested in A549 cells; note: nearly all actives have a fitted effect of over 35% in size
Sm TGR block – inhibitors of Schistosoma mansoni thioredoxin glutathione reductase; Q962Y6; purified TGR, DTNB reduction, TNB absorbance 405 nm; Potency, µM (highest dose often 114 µM), usual class: inhibitors; 3% of 360,000 active; AID 485364; note: nearly all actives have a fitted effect of over 60% in size
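TGR 20 nM + NADPH 100 uM (dispensed conc.), cpd preinc 15 min RT; start with NADPH (500 uM addition) then DTNB (15 mM addition). Kinetic TNB absorbance, 405 nm filter. Four-parameter Hill fit across titration.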
Hits are given with their value; i = inactive; ? = inconclusive; nt = not tested or not shown; ! = not confirmed by another sample; [ ] = remark or other dose. Unless noted, calls come from the whole dose curve; as a rule, active = well fitted curve in the direction sought with a large enough effect; inconclusive = small, poorly fitted or top-dose-only effect, or another doubt; inactive = no such curve, though single readings can be large; an effect the other way counts as inactive or inconclusive.

SMILES | FMDV antiviral | VACV Venus inh | HCV inhibitor | HCMV antiviral | Vaccinia mCherry | Sm TGR block
COc1cccc(COC(=O)C2CCN(C(=O)c3ccccc3C)CC2)c1OC | i | i | i | i | i | i
COc1cccc2c1C(=O)c1c(O)c3c(c(O)c1C2=O)C[C@@](O)(C(=O)CO)C[C@@H]3O[C@H]1C[C@H](N)[C@@H](O)[C@H](C)O1 | i | i | ? | nt | i | nt
Cn1nnnc1Sc1ncnc2scc(-c3ccc(Cl)cc3)c12 | 20µM | nt | nt | -98.1 | nt | i
CC(C)C[C@H](NC(=O)c1[nH]cnc1C(=O)Nc1ccc(Cl)cc1)C(=O)OC(C)(C)C | i | ? | i[8.37 µM] | i | ? | i
CC(NC(=O)c1ccc(N(C)C)cc1)C(c1cccs1)N1CCN(C)CC1 (configuration not stated) | nt | i | 10µM | i | i | i
Cc1ccccc1C(=O)Nc1cccc(NC(=O)c2ccc(F)cc2)c1 | i | i | ? | ? | i | i
COc1cc2c(C(=O)NCCCN3CCN(c4cccc(Cl)c4)CC3)cn(C)c(=O)c2cc1OC | ? | nt | i | i | nt | i
CCCOC(=O)c1ccc(Oc2cn[nH]c2-c2ccc(O)cc2O)cc1 | ? | nt | 8.91µM | ? | nt | i
COC(=O)c1c(C)c2c(C)cc3ccccn3c-2c1C(=O)OC | ? | i | 10µM | i | nt | i
COc1ccccc1C1C=C(c2ccc(Cl)cc2)Nc2nc(NS(C)(=O)=O)nn21 (configuration not stated) | nt | nt | i | nt | nt | 40µM
COC(=O)c1ccc2c(=O)n(CCCCCC(=O)NCc3ccc(OC)cc3)c(=O)[nH]c2c1 | i | i | nt | i | i | i
COc1ccccc1OCC(=O)NNC(=O)CCCC(=O)NNC(=O)COc1ccccc1OC | i | nt | i | i | nt | i
Cc1ccc(C(=O)NNc2c3ccccc3nc3ccccc23)cc1 | i | ? | 11.2µM | i | i | i
O=C(NNc1c2ccccc2nc2ccccc12)c1ccc(Cl)cc1 | i | i | ? | i | i | i
Cn1nnnc1Sc1ncnc2scc(-c3ccc([N+](=O)[O-])cc3)c12 | 11.2µM | nt | nt | -100.2 | nt | ?
COCCSc1ccccc1C(=O)Nc1ccc(Cl)cn1 | i | i | i | -69 | i | i
CNS(=O)(=O)c1cccc(C(=O)OCC(=O)NC2CCCC2)c1 | i | nt | i | i | nt | i
Cc1cc(C)c(-c2csc(NC(=O)/C=C/c3cccs3)n2)c(C)c1 | ? | ? | 10µM | -100 | ? | i
COc1ccc(C2=Cc3ccccc3C(CC(=O)C3CC3)N2c2ccc(C#CCCO)cc2)cc1 (configuration not stated) | i | i | nt | i | i | nt
CCCOc1ccc(-c2cc(C(F)(F)F)c(C#N)c(SCCC(=O)O)n2)cc1 | i | i | nt | i | i | i
Cc1cc(S(=O)(=O)NCC(c2ccc3c(c2)OCO3)N2CCOCC2)ccc1F (configuration not stated) | i | nt | i | -64 | nt | i
COc1ccc(C2=NN(C(=O)CSc3nc4ncc(Cl)cc4[nH]3)C(c3ccco3)C2)cc1 (configuration not stated) | i | i | i | i | i | 28.2µM
CCCN(CCC)CCCNC(=O)C1CCN(c2nc3ccc(CC)cc3s2)CC1 | i | i[7.34 µM] | nt | -100.9 | i[7.34 µM] | i
CCN(CC)S(=O)(=O)c1ccc(C(=O)Nc2nnc(COC)o2)cc1 | i | nt | i | -63.5 | nt | i
O=C(CSc1nccn1-c1cccc(Cl)c1)Nc1cccc2ccccc12 | i | i | nt | -62.8 | i | i
SMILES | FMDV antiviral | VACV Venus inh | HCV inhibitor | HCMV antiviral | Vaccinia mCherry | Sm TGR block
Nc1ncc(-c2ccccc2)c(-c2ccc(OCc3ccccc3)cc2O)n1 | i | i | 1.8µM | ? | ? | i
CCN(Cc1ccc2c(c1)OCO2)C(=O)/C=C/c1cccc(Br)c1 | i | i | i | i | i | i
O=C(COC(=O)/C=C/c1cccc(Br)c1)NC1CCCC1 | i | i | i | -100 | i | nt
Cc1csc(NC(=O)c2cn3ccccc3n2)n1 | 14µM | i | i | i | i | i
O=C(Nc1nc(-c2ccc(Cl)s2)cs1)c1cccs1 | i | ? | 11µM | i | ? | i
O=C(C1CCCN(S(=O)(=O)c2cccc3nonc23)C1)N1CCN(c2cccc(Cl)c2)CC1 (configuration not stated) | i | i | 7.9µM | -65! | i | i
Cc1ccc(CNS(=O)(=O)c2cc(C(=O)Nc3ccc(C(C)C)cc3)ccc2F)cc1 | i | i | nt | i | i | i
CCN(C(=O)C(C)Sc1ccc(S(=O)(=O)N2CCN(C)CC2)cn1)c1ccccc1 (configuration not stated) | i | nt | i | i | nt | ?
COc1ccc(O)c(CN2CCCC(N3CCN(c4ccc(F)cc4)CC3)C2)c1 (configuration not stated) | i | nt | i | i | nt | i
COc1ccc(Oc2cc(NC(=O)c3nn(C)cc3[N+](=O)[O-])cc([N+](=O)[O-])c2)cc1 | ? | ? | ? | -110.0 | ? | i
COc1ccc(-n2c(O)c(/C=N/NS(=O)(=O)c3ccc(C)cc3)c3ccccc3c2=O)cc1OC | i | i | i | ? | i | i
N#CC(C#N)=Cc1ccc(C=C(C#N)C#N)cc1 | ? | i | i | i | i | 2.2µM
COc1cccc(C(NC(C)=O)c2nc(-c3cccc(NC(C)=O)c3)cs2)c1 (configuration not stated) | i | i | nt | i | i | nt
Clc1ccc(-n2nnnc2Sc2ncnc3sccc23)cc1 | 39.8µM | i | ? | -81.1 | nt | nt
COc1ccccc1CNC(=O)c1cc2ccccc2o1 | i | i | i | i | i | i
CN(C(=O)c1c[nH]c(=O)cc1C(F)(F)F)c1ccc(Cl)c(Cl)c1 | i | i | i | i | i | i
COc1ccc2c(c1)[C@@H]1[C@H](CO2)[C@H](c2ccccc2)[C@]2(C)C(=O)NCC(=O)N12 | i | i | i | ? | i | i
Cc1sc2ncnc(N3CCC(C(=O)NNC(=O)COc4ccc(Cl)cc4)CC3)c2c1C | i | nt | i | i | nt | nt
Cc1nn(C2CCS(=O)(=O)C2)c(Cl)c1/C=C/C(=O)OCC(=O)Nc1ccccc1OC(F)F (configuration not stated) | ? | i | i | ? | i[1.46 µM] | i
O=C(OCc1cc(=O)n2nc(C3CC3)sc2n1)c1cccc(NC(=O)c2ccccc2Cl)c1 | ? | i | nt | i | i | i
Cn1c(=O)c2c(nc(NCc3ccccc3)n2Cc2ccc(Cl)c(Cl)c2)n(C)c1=O | ? | ? | nt | -76 | ? | i
CCN(Cc1ccccc1)c1ccc(/C=N/N=C(N)N)cc1 | ? | 11µM | ? | -62 | ? | i
Cc1ccc(NNc2c(C)nc3ccccc3nc2=O)cc1 | i | i | i | -67 | ? | nt
CCOc1ccc(NC(=O)c2cc(OC)nc3ccccc23)cc1 | i | i | ? | -64 | i | i
CCC(Cc1ccccc1)NC(=O)CCNS(=O)(=O)c1cc(Br)cnc1N (configuration not stated) | i | i | i | i | i | i
